Reference: PubChem BioAssay (NCATS)
Values joined by “and” are separate entries in the source; they are usually repeats but may differ in a detail not shown here. Equal entries are not always repeated. Records with an inconclusive call do not appear. Active and inactive are the calls of the source. Unless noted, the call rests on the fitted dose curve; in most records, active means well fitted curve in the direction sought with a large enough effect; inconclusive means small, poorly fitted or top-dose-only effect, or another doubt; inactive means no such curve, though single readings can be large; an effect the other way counts as inactive or inconclusive.

Experiments:
[1] = Cellular Toxicity (caspase-3) BJ (AID 658);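 further: 0% = DMSO basal and 100% = 10 µM staurosporine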
How it was run: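 Luminescent aminoluciferin-substrate cleavage reports caspase 3/7 activity in normal human BJ fibroblasts after 16 hr compound exposure at 37 °C. Normalized to DMSO (basal) and 10 uM staurosporine (100%); AC50 from Hill fit of concentration-response.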

[2] = target: Cytochrome P450 3A4 (Homo sapiens) (UniProt P08684); test: qHTS Assay for Inhibitors and Substrates of Cytochrome P450 3A4 (AID 884); further: on the % scale 0 is the no-effect control and ±100 the full control effect; nearly all actives have a fitted effect of over 50% in size
How it was run: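 20 nM human CYP3A4 with 25 uM Luciferin-PPXE (at KM) in 200 mM KPO4, preincubated 10 min with compound; NADPH regeneration started a 60 min RT reaction. Luciferin detected by luminescence, normalized to 57 uM ketoconazole as full inhibition.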

[3] = target: Estrogen receptor (Homo sapiens) (UniProt P03372); test: qHTS assay for small molecule antagonists of estrogen receptor alpha signaling (AID 588513; active means well fitted curve in the direction sought with a large enough effect in the signal ratio, with a control signal flat, not every such curve was filed as active; the % refers to the signal ratio; further: on the % scale 0 is the no-effect control and ±100 the full control effect)
How it was run: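 Antagonist-mode qHTS in ER-alpha-UAS-bla HEK 293 cells: compound titration, 0.5nM estradiol for 18 h, CCF4 fluorescence, Hill-derived IC50.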

[4] = target: Estrogen receptor (Homo sapiens) (UniProt P03372); test: qHTS assay for small molecule agonists of estrogen receptor alpha signaling (AID 588514; calls by dose curve;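 further: 0% = vehicle only and 100% = reference agonist; nearly all actives have a fitted effect of over 70% in size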)
How it was run: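 ER-alpha-UAS-bla GripTite HEK 293 cells in medium with 2% charcoal/dextran-treated FBS were treated with compound titrations at 37 C for 18 hrs; beta-lactamase reporter read by CCF4 fluorescence after 2 hrs at RT.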

[5] = target: Glucocorticoid receptor (Homo sapiens) (UniProt P04150); test: qHTS assay for small molecule agonists of glucocorticoid receptor signaling (AID 588532; active means well fitted curve in the direction sought with a large enough effect in the signal ratio, with a control signal flat; the % refers to the signal ratio;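 further: 100% = dexamethasone at 0.1 µM and 0% = DMSO only wells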); conditions: HeLa MMTV-bla, beta-lactamase ratio, agonist, 18 h; stronger effect = higher value; percent of dexamethasone control, DMSO zero
How it was run: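 Stimulation of a glucocorticoid response element-driven beta-lactamase gene was measured in HeLa cells. Responses were scaled between DMSO basal and 0.1 uM dexamethasone, then fitted for half-maximal stimulation.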

[6] = target: Glucocorticoid receptor (Homo sapiens) (UniProt P04150); test: qHTS assay for small molecule antagonists of glucocorticoid receptor signaling (AID 588533; active means well fitted inhibition curve with a large enough effect in the signal ratio, with a control signal flat, not every such curve was filed as active; the % refers to the signal ratio;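 further: cells stimulated with 2 nM dexamethasone as agonist; on the % scale 0 is the no-effect control and ±100 the full control effect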)
How it was run: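 Antagonist-mode qHTS: compound titrations added to GRE-bla HeLa cells, then dexamethasone 2 nM final; 18 h, 37 C. CCF4 FRET fluorescence normalized to dexamethasone and DMSO; IC50 from Hill fit.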

[7] = target: Peroxisome proliferator-activated receptor delta (Homo sapiens) (UniProt Q03181); test: qHTS assay for small molecule agonists of peroxisome proliferator-activated receptor delta signaling (AID 588534; calls by dose curve;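 further: 0% = DMSO basal wells and 100% = positive control agonist at 10 µM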)
How it was run: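 Cell-based beta-lactamase reporter assay run in agonist mode: cells seeded and incubated 5 hrs at 37 C, compounds added and incubated 18 hrs at 37 C. CCF4 dye fluorescence read after 2 hrs at RT; EC50 and efficacy from Hill fits.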

[8] = qHTS assay for small molecule antagonists of peroxisome proliferator-activated receptor delta signaling (AID 588535; active means well fitted inhibition curve with a large enough effect in the signal ratio, with a control signal flat, not every such curve was filed as active; the % refers to the signal ratio;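 on max response: cells co-treated with a PPAR-delta agonist as stimulator during compound exposure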); conditions: HEK293T PPARd-UAS-bla, beta-lactamase FRET ratio, 18 h; 460 nm channel
How it was run: (§1)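 GeneBLAzer PPAR-delta-UAS-bla HEK293T cells in medium with 2% charcoal/dextran FBS were preincubated 5 hrs at 37 C, then given compounds, incubated 18 hrs at 37 C, and read by CCF4 beta-lactamase fluorescence; IC50 from Hill fits.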

[9] = target: Peroxisome proliferator-activated receptor delta (Homo sapiens) (UniProt Q03181); test: as above
How it was run: as §1

[10] = target: Peroxisome proliferator-activated receptor gamma (Homo sapiens) (UniProt P37231); test: qHTS assay for small molecule antagonists of peroxisome proliferator-activated receptor gamma signaling (AID 588537; active means well fitted inhibition curve with a large enough effect in the signal ratio, with a control signal flat, not every such curve was filed as active; the % refers to the signal ratio;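 further: reporter cells co-stimulated with 50 nM rosiglitazone agonist during compound treatment; % of control where 0% means no effect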)
How it was run: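 PPAR-gamma-UAS-bla HEK293 cells (3000/well, 1% charcoal/dextran-stripped FBS) were preincubated 6-6.5 h at 37 C, given titrated compounds, then stimulated with 50 nM rosiglitazone for 16 h. Beta-lactamase activity was read with CCF4 dye; IC50 came from Hill fits.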

[11] = target: Vitamin D3 receptor (Homo sapiens) (UniProt P11473); test: qHTS assay for small molecule antagonists of vitamin D receptor signaling (AID 588541; calls by dose curve;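 further: receptor activated by calcitriol during compound treatment; on the % scale 0 is the no-effect control and ±100 the full control effect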)
How it was run: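 VDR-UAS-bla HEK293T cells (2000/well, 2% charcoal-stripped FBS) were treated with titrated compounds plus 1-alpha,25-dihydroxyvitamin D3 (50 nM or 3 nM final) for 16 h at 37 C. CCF4 beta-lactamase fluorescence was read; Hill fits gave IC50.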

[12] = target: Voltage-gated inwardly rectifying potassium channel KCNH2 (Homo sapiens) (UniProt Q12809); test: qHTS Assay for Small Molecule Inhibitors of the Human hERG Channel Activity (AID 588834);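 further: top concentration of the series differs between compounds; on the % scale 0 is the no-effect control and ±100 the full control effect; lower thallium flux fluorescence means stronger hERG block; nearly all actives have a fitted effect of over 50% in size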
How it was run: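 Blockade is seen as reduced FluxOR thallium-flux fluorescence in U2OS cells expressing hERG from a BacMam construct, in Opti-MEM with 2% FCS. Concentration-response data fitted to the Hill equation for AC50.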

[13] = qHTS assay for small molecule disruptors of the mitochondrial membrane potential - 1 hr assay (AID 651754; calls by dose curve; further: nearly all actives have a fitted effect of over 35% in size; further: potency means the concentration at half of the fitted maximal effect)
How it was run: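 HepG2 cells, attached overnight at 37C, were exposed to compound or DMSO vehicle for 1 hr at 37C, 5% CO2, then stained with Mito-MPS dye for 30 min. Red aggregate versus green monomer fluorescence reports membrane potential.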

[14] = qHTS assay for environmental chemicals that activate the Aryl hydrocarbon Receptor (AhR) signaling pathway (AID 651777); conditions: 1A2-DRE human hepatoma cells, luciferase, 24 h; activation: stronger effect = higher value; further: nearly all actives have a fitted effect of over 15% in size; further: potency means the concentration at half of the fitted maximal effect; on activation: % of control where 0% means no effect
How it was run: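 Following a 24 hr incubation with test chemicals at 37 C and 5% CO2, 1A2-DRE human hepatoma cells received One-Glo reagent; after 30 min at room temperature, luciferase output reflected CYP1A2 induction via AhR.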

[15] = target: Nuclear receptor ROR-gamma (Homo sapiens) (UniProt P51449); test: qHTS assay for small molecule antagonists of the retinoid-related orphan receptor gamma (ROR-gamma) signaling pathway (AID 651802); further: on the % scale 0 is the no-effect control and ±100 the full control effect; nearly all actives have a fitted effect of over 60% in size
How it was run: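 CHO cells carrying TET-inducible ROR-gamma and an ROR response element–luciferase reporter were exposed to compound, then induced with doxycycline. After 16hr at 37C, luminescence was read; lower signal indicates antagonism.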

[16] = qHTS assay for small molecule antagonists of the retinoid-related orphan receptor gamma (ROR-gamma) signaling pathway - cell viability counter screen (AID 720652; active means well fitted curve in the direction sought with a large enough effect in the repeat runs; an effect the other way counts as inactive or inconclusive;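 further: compound exposure lasted 16 hr before ATP read; on the % scale 0 is the no-effect control and ±100 the full control effect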)
How it was run: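 Counter screen in CHO cells carrying TET-inducible ROR-gamma and an ROR response element-luciferase reporter; cells plated 5 hr, compound pinned, doxycycline added, then 16 hr at 37 C. Viability read as intracellular ATP by CellTiter-Glo luminescence.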

[17] = Cell Viability - N2a (AID 540); conditions: N2a mouse neuroblastoma cell viability; activity change, negative = cytotoxicity: at 92.2 µM (top of the series);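 further: plate controls were DMSO alone for no effect and tamoxifen control for full effect; nearly all actives have a fitted effect of over 45% in size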
How it was run: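 Mouse neuroblastoma N2a cells (1500/well) were preincubated 5 hr at 37 °C, then exposed to compounds for 40 hr at 37 °C in complete medium. Viability was read as intracellular ATP by CellTiter-Glo luminescence; AC50 from Hill fits.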

[18] = qHTS assay for small molecule agonists of the antioxidant response element (ARE) signaling pathway (AID 651741; active means well fitted activation curve with a large enough effect in the signal ratio; the % refers to the signal ratio; further: potency means the concentration at half of the fitted maximal effect; on activation: % of control where 0% means no effect)
How it was run: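 ARE-bla HepG2 cells (beta-lactamase reporter under ARE control) were plated at 2,000 cells/well, preincubated 5 h at 37 C/5% CO2, then treated with DMSO-dissolved compounds for 16 h at 37 C; LiveBLAzer B/G FRET substrate added, fluorescence read after 2 h at room temperature.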

[19] = qHTS assay for small molecule activators of the nuclear factor-kappa B (NF-kB) signaling pathway (AID 651749; active means well fitted activation curve with a large enough effect in the signal ratio; the % refers to the signal ratio; further: % of control where 0% means no effect); conditions: NF-kB-bla ME-180 cells, beta-lactamase FRET ratio, 16 h; stronger effect = higher value
How it was run: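 ME-180 cells stably carrying a beta-lactamase reporter under an NF-kB response element were exposed to compound or DMSO vehicle for 16 hr at 37C, 5% CO2. Pathway activation was read by FRET, since reporter expression disrupts FRET.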

[20] = qHTS assay for small molecule activators of the p53 signaling pathway (AID 651743; active means well fitted activation curve with a large enough effect in the signal ratio, not every such curve was filed as active; the % refers to the signal ratio; further: % of control where 0% means no effect); conditions: HCT-116 p53RE-bla, beta-lactamase FRET ratio, 16 h; activation: stronger effect = higher value
How it was run: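 p53RE-bla HCT-116 cells with a stably integrated beta-lactamase reporter under p53 response elements were plated, rested 5 hours at 37 C/5% CO2, then exposed to compounds in DMSO for 16 hours at 37 C. LiveBLAzer B/G FRET substrate was read after 2 hours at room temperature.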

Nuclear receptor ROR-gamma (Homo sapiens), sequence (P51449 whole entry, looked up): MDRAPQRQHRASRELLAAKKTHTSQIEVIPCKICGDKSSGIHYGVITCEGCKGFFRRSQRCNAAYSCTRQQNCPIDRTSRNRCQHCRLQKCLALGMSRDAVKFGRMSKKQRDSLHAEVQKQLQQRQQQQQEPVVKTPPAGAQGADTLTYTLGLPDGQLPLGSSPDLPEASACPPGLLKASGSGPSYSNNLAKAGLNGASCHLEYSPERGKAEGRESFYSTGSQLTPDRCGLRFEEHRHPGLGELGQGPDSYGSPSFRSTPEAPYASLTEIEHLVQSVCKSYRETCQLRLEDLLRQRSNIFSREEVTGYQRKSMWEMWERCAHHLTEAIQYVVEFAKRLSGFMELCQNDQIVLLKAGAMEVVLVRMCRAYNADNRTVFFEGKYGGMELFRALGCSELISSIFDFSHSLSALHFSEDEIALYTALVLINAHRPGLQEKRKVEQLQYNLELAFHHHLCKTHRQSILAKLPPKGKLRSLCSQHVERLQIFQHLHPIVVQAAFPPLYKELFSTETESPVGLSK
Vitamin D3 receptor (Homo sapiens), sequence (P11473 whole entry, looked up): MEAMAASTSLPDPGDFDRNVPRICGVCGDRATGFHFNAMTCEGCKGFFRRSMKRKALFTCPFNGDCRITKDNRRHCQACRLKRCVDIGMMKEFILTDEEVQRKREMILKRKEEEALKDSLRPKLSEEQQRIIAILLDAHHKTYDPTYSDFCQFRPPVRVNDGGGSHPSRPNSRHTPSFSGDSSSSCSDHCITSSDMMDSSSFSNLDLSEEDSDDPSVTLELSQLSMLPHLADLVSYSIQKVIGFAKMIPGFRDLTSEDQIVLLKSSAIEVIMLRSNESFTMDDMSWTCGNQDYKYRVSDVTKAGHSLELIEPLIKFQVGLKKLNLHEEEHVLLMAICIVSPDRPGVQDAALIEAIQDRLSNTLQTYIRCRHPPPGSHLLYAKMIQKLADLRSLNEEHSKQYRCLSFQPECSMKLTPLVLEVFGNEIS
Glucocorticoid receptor (Homo sapiens), sequence (P04150 whole entry, looked up): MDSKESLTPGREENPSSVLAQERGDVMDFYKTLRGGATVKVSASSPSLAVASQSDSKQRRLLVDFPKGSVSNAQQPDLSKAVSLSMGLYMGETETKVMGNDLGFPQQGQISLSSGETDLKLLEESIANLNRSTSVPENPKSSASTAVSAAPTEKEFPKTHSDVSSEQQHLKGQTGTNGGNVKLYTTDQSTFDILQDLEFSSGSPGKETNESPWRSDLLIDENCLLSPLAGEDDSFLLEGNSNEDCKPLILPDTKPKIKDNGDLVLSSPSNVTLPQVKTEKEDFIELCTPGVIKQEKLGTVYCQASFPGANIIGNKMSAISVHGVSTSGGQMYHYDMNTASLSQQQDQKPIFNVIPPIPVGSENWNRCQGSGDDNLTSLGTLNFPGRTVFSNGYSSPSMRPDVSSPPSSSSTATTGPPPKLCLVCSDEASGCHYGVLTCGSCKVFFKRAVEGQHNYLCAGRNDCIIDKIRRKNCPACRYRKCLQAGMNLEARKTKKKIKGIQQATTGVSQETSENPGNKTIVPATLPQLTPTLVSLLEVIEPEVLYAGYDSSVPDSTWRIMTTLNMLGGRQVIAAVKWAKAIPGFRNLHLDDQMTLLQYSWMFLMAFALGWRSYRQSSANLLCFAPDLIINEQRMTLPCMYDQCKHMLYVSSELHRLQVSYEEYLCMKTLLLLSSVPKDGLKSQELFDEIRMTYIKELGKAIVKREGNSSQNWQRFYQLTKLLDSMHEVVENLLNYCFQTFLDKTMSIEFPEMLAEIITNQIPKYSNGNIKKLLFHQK
Estrogen receptor (Homo sapiens), sequence (P03372 whole entry, looked up): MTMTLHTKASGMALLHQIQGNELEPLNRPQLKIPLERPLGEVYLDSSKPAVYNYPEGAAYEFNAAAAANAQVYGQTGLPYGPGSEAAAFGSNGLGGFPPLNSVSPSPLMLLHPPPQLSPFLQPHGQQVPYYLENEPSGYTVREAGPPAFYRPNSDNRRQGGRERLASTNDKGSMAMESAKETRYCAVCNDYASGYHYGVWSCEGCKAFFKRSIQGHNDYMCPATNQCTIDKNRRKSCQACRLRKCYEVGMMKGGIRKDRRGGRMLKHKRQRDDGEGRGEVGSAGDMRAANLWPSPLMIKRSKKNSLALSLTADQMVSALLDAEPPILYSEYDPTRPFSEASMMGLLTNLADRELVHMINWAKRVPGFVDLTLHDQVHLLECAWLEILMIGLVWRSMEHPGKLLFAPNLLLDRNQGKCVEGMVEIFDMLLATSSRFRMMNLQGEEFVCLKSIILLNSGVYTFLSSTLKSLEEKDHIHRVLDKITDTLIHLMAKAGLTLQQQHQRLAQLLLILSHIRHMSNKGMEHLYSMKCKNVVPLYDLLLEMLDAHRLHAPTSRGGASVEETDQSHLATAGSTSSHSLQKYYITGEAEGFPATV
Peroxisome proliferator-activated receptor gamma (Homo sapiens), sequence (P37231 whole entry, looked up): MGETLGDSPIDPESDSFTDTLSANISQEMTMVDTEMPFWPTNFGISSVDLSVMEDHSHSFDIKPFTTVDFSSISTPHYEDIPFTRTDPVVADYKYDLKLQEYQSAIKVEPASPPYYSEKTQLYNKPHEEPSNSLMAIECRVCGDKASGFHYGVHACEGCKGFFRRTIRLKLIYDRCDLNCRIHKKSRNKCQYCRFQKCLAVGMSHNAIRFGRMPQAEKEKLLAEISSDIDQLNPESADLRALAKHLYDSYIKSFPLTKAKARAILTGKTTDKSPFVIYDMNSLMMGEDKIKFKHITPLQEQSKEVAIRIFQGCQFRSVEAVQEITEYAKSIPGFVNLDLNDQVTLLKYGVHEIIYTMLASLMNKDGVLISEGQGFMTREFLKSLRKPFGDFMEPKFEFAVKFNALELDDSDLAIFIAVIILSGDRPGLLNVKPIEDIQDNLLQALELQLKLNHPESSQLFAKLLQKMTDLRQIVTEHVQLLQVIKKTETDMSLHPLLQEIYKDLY
Cytochrome P450 3A4 (Homo sapiens), sequence (P08684 whole entry, looked up): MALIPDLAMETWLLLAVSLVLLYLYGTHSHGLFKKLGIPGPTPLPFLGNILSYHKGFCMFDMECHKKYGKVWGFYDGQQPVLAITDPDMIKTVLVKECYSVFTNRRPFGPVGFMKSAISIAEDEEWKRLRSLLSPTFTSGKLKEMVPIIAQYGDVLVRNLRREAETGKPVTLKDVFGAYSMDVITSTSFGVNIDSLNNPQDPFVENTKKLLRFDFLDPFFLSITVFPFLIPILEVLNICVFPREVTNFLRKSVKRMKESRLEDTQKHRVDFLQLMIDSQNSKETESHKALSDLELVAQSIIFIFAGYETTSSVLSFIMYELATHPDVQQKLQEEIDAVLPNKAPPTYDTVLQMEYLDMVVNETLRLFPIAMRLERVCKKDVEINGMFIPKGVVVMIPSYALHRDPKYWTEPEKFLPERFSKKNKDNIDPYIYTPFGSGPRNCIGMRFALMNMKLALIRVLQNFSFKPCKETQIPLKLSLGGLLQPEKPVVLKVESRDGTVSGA
Peroxisome proliferator-activated receptor delta (Homo sapiens), sequence (Q03181 whole entry, looked up): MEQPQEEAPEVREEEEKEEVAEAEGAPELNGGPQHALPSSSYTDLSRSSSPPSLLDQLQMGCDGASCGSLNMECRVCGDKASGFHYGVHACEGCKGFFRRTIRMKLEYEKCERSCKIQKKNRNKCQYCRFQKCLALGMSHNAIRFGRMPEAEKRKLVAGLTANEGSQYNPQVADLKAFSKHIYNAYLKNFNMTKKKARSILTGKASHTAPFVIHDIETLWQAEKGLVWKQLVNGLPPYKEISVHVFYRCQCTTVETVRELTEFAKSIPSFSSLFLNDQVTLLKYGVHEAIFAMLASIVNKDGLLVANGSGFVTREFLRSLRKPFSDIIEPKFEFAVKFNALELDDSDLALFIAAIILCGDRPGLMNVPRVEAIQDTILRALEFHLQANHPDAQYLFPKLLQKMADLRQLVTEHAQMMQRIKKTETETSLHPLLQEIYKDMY
Voltage-gated inwardly rectifying potassium channel KCNH2 (Homo sapiens), sequence (Q12809 whole entry, looked up): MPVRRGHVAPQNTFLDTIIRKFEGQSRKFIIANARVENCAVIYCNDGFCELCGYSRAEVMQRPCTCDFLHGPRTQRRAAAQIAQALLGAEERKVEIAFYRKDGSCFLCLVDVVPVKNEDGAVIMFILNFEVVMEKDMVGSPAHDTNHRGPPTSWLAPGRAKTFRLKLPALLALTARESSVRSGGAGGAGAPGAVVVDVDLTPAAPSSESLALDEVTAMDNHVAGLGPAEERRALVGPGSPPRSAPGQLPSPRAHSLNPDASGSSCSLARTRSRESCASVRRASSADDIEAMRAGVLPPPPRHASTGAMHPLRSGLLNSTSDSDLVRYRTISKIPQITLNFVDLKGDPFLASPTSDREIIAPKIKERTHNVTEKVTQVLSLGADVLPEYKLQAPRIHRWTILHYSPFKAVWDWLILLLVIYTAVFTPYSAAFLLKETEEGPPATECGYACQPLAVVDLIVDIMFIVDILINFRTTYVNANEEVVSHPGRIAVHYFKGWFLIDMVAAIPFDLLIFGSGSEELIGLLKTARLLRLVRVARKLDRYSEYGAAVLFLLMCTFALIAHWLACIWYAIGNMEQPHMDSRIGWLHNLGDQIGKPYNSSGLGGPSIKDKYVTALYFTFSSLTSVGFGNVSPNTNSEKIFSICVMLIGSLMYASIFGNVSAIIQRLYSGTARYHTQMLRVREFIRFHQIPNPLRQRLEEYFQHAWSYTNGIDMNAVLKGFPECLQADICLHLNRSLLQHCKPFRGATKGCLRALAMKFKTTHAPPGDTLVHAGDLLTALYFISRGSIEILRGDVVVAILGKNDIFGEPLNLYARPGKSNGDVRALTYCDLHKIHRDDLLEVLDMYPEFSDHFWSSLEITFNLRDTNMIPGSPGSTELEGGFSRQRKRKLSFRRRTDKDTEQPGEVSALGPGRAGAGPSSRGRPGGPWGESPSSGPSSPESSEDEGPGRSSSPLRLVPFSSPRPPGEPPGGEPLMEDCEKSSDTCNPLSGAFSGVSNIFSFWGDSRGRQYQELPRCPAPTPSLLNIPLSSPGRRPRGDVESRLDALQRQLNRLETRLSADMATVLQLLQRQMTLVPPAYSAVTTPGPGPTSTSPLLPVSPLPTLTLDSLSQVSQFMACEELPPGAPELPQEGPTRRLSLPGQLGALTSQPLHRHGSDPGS

OCCOCCO
inactive: outcome [1] | Potency [2] | Potency [3] | Potency [4] | activation [5] -0.687% | outcome [6] | outcome [7] | outcome [9] | Potency [10] | outcome [11] | Potency [12] | Potency [13] | activation [14] -0.842% | Potency [15] | Potency [16]
5.13%: max response [8]

O=S(=O)(Cl)c1ccccc1
inactive: Potency [17] | Potency [2] | outcome [9] | Potency [10] | outcome [11] | Potency [12] | Potency [18] | activation [19] 0.118% and -0.385% | activation [14] 0.182% and 1.5% | Potency [16]
7.79% and -11.8%: max response [8]

c1ccc(P(c2ccccc2)c2ccccc2)cc1
58.2%: max response [8]
active: Potency [18] 37.6 µM
inactive: Potency [2] | Potency [3] | Potency [4] | activation [5] 1.22% | outcome [6] | Potency [10] | activation [20] -3.71% | activation [19] -0.914% | activation [14] 0.491% | Potency [15] | Potency [16]

ClCc1ccccn1
inactive: Potency [17] | outcome [1] | Potency [2] | Potency [3] | Potency [4] | activation [5] 7.32% and 6.72% | outcome [6] | outcome [7] | Potency [10] | outcome [11] | Potency [18] | activation [20] -0.689% and -0.994% | Potency [13] | activation [14] -0.85% and 1.26% | Potency [15] | Potency [16]
3.34%: max response [8]

COc1ccc(C=O)cc1
inactive: Potency [17] | outcome [1] | Potency [2] | Potency [3] | Potency [4] | activation [5] -0.198% | outcome [6] | outcome [7] | Potency [12] | Potency [18] | activation [20] -1.3% | activation [19] -0.721% | activation [14] 0.954% | Potency [15]
2.98%: max response [8]

Cc1ccc(N)cc1N
0.381% and -13.2%: max response [8]
active: Potency [13] 23.7 µM | Potency [14] 44.7 µM
inactive: Potency [17] | outcome [1] | Potency [3] | Potency [4] | activation [5] -6.12% and -1.93% | outcome [6] | outcome [7] | Potency [10] | outcome [11] | Potency [12] | activation [20] -3.51% and -0.675% | activation [19] -0.705% and -3.37% | Potency [15]

[O-][Cl+]O
inactive: Potency [17] | Potency [2] | Potency [3] | Potency [4] | activation [5] 9.28% | outcome [7] | outcome [11] | Potency [12] | Potency [18] | activation [20] 0.903% | activation [19] -0.295% | Potency [13] | activation [14] 0.878% | Potency [15]

O=C(Cc1ccccc1)OCc1ccccc1
inactive: outcome [1] | Potency [2] | Potency [3] | Potency [4] | activation [5] 0.186% | outcome [7] | outcome [9] | outcome [11] | Potency [12] | Potency [13] | Potency [16]
18.5%: max response [8]
